Test results as given in PubChem BioAssay AID1159580 (chemical genetic matrix, 2015).
Several values for one entry are separate records, joined by “and”; a condition that tells them apart may be missing. Equal values may be shown once. About 2,000 (36%) of roughly 5,500 compounds were called active. Roughly 18% stayed inconclusive and do not appear here. No stated cut-off is given here; in the data, active means normalized growth mostly below about 0.91 (no sharp cut-off); inconclusive means no clear call, values can overlap the other calls; inactive means mostly above about 0.92. Some of the results follow.

Experiment: chemical genetic growth profiling, strain panel (AID 1159580);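 further: tested at 20 µM; growth read once vehicle control cultures reached saturation at 30 °C; 1 = growth at the plate median or of vehicle wells; lower values mean less growth of the strain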
Details: S. cerevisiae deletion strains, growth OD

Measured: normalized growth

CCN(CC)CCNC(=O)c1cc(Cl)c(N)cc1OC
inactive: locus YAL013W, strain DEP1, hits give low values 1.01 | locus YAL021C, strain ccr4, hits give low values 0.992 | locus YAL026C, strain drs2, hits give low values 0.998 | locus YAL030W, strain snc1, hits give low values 0.974 | locus YAL040C, strain CLN3, hits give low values 0.981 | locus YBL061C, strain skt5, hits give low values 0.976 | locus YBR009C, strain hhf1, hits give low values 0.987 | locus YBR021W, strain FUR4, hits give low values 1.02 | locus YBR023C, strain chs3, hits give low values 0.984 | locus YBR171W, strain sec66, hits give low values 0.979 | locus YBR229C, strain ROT2, hits give low values 1.01 | locus YBR231C, strain swc5, hits give low values 0.996 | locus YBR279W, strain paf1, hits give low values 0.992 | locus YCL011C, strain gbp2, hits give low values 0.94 | locus YCL016C, strain dcc1, hits give low values 0.948 | locus YCL029C, strain bik1, hits give low values 0.993 | locus YCL061C, strain MRC1 (second series), hits give low values 1.01 | locus YCL061C, strain MRC1, hits give low values 0.988 | locus YCL069W, strain vba3, hits give low values 0.985 | locus YCR088W, strain abp1, hits give low values 0.991 | locus YDL005C, strain med2, hits give low values 0.986 | locus YDL035C, strain GPR1, hits give low values 1.01 | locus YDL040C, strain nat1, hits give low values 0.988 | locus YDL074C, strain BRE1, hits give low values 1.02 | locus YDL101C, strain DUN1, hits give low values 1 | locus YDL134C, strain PPH21, hits give low values 1.01 | locus YDL185W, strain tfp1, hits give low values 0.996 | locus YDL192W, strain arf1, hits give low values 1.01 | locus YDR001C, strain nth1, hits give low values 0.968 | locus YDR069C, strain doa4, hits give low values 0.962 | locus YDR101C, strain arx1, hits give low values 0.985 | locus YDR137W, strain rgp1, hits give low values 0.967 | locus YDR150W, strain NUM1, hits give low values 1.02 and 1.01 | locus YDR159W, strain sac3, hits give low values 1.01 | locus YDR162C, strain NBP2, hits give low values 1.01 | locus YDR195W, strain ref2 0.974 | locus YDR297W, strain sur2, hits give low values 0.984 | locus YDR318W, strain mcm21, hits give low values 0.996 | locus YDR334W, strain swr1, hits give low values 0.93 | locus YDR335W, strain msn5, hits give low values 0.976 | locus YDR363W, strain ESC2, hits give low values 1.02 | locus YDR388W, hits give low values 0.995 | locus YDR392W, strain spt3, hits give low values 0.975 | locus YDR502C, strain sam2, hits give low values 0.988 | locus YEL003W, strain gim4, hits give low values 0.994 | locus YEL037C, strain rad23, hits give low values 0.976 | locus YEL061C, strain CIN8 (second series), hits give low values 0.978 | locus YEL061C, strain CIN8, hits give low values 1.01 | locus YER002W, strain NOP16, hits give low values 0.994 | locus YER015W, strain faa2, hits give low values 0.979 | locus YER016W, strain bim1, hits give low values 0.994 | locus YER110C, hits give low values 0.994 | locus YER111C, strain swi4, hits give low values 0.988 | locus YER155C, strain BEM2 (second series), hits give low values 1.03 | locus YER155C, strain BEM2, hits give low values 0.999 | locus YER167W, strain BCK2, hits give low values 1.01 | locus YFR010W, strain ubp6, hits give low values 0.969 | locus YGL078C, strain dbp3, hits give low values 0.997 | locus YGL086W, strain mad1, hits give low values 0.993 | locus YGL167C, strain pmr1, hits give low values 0.972 | locus YGL173C, strain kem1, hits give low values 0.98 | locus YGL227W, strain vid30, hits give low values 0.977 | locus YGL240W, strain doc1, hits give low values 1.01 | locus YGL248W, strain PDE1, hits give low values 1.01 | locus YGL253W, strain hxk2, hits give low values 0.981 | locus YGR078C, strain PAC10, hits give low values 1.02 | locus YGR135W, strain pre9, hits give low values 0.998 | locus YGR229C, strain SMI1, hits give low values 1.01 and 1.02 | locus YGR252W, strain gcn5, hits give low values 0.958 | locus YHR013C, strain ard1, hits give low values 0.955 | locus YHR027C, strain rpn1, hits give low values 0.963 | locus YHR030C, strain SLT2, hits give low values 1.01 and 1.07 | locus YHR079C, strain IRE1 (second series), hits give low values 0.994 | locus YHR079C, strain IRE1, hits give low values 1.07 | locus YHR094C, strain hxt1, hits give low values 0.992 | locus YHR129C, strain ARP1, hits give low values 1 | locus YHR142W, strain chs7, hits give low values 0.939 | locus YHR200W, strain rpn10, hits give low values 0.994 | locus YIL066C, strain RNR3, hits give low values 1.02 | locus YIL073C, strain SPO22, hits give low values 1.02 | locus YIL125W, strain kgd1, hits give low values 0.993 | locus YIR030C, strain dcg1, hits give low values 1 | locus YJL092W, strain hpr5, hits give low values 0.978 | locus YJL095W, strain BCK1 (second series), hits give low values 0.978 | locus YJL095W, strain BCK1, hits give low values 1 and 1.04 | locus YJL115W, strain asf1, hits give low values 0.953 | locus YJL129C, strain trk1, hits give low values 0.997 | locus YJL134W, strain LCB3, hits give low values 1.01 | locus YJL154C, strain vps35, hits give low values 0.971 | locus YJL164C, strain tpk1, hits give low values 1.01 | locus YJL166W, strain qcr8, hits give low values 0.956 | locus YJL168C, strain set2, hits give low values 0.992 | locus YJL187C, strain SWE1 (second series), hits give low values 1.02 | locus YJL187C, strain SWE1, hits give low values 0.989 | locus YJR043C, strain POL32, hits give low values 0.996 | locus YJR066W, strain TOR1, hits give low values 1
